From PubChem BioAssay AID540345 (The Scripps Research Institute Molecular Screening Center, 2011)
Values without a mark were called inactive. The rule behind the calls is not given here.

System: Imidazoline I2
Assay: off-target binding and CYP inhibition panel, profiling panel, selectivity assay for GPR7 antagonist project, biochemical, Ricerca HitProfilingScreen, CYP450, set 2 (AID 540345)
Conditions: Ricerca radioligand binding/CYP panel, central, at 10 µM, hits give high values

`COc1ccc(Oc2c(Cl)cnn(C3c4ccccc4-c4ccccc43)c2=O)cc1` gave an inhibition of 12%.
